esBAF inh – blocks esBAF chromatin remodeling in mouse ES cells; Bmi1-luciferase knock-in reporter, 24 h; 100% = twice the neutral-well signal; reporter increase, % at 12.5 µM; 2% of 350,000 active; in the data active = activation above about 40%; inconclusive = no clear call, values can overlap the other calls;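 also: 0% = median of the plate's neutral control wells and 100% = double that signal; a rise in the Bmi1 reporter signal indicates esBAF inhibition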
MITF TRPM1 HTS – MITF TRPM1 promoter activation in melanoma cells; SK-MEL-5 TRPM1-promoter luciferase, 24 h; % of positive control, neutral wells = 0; activation, % at 12.5 µM; 0.75% of 300,000 active; AID 588334;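 active = mean activation of at least 80% with every replicate also reaching 80%; inconclusive = mean reaches 80% but some replicate falls short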;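 also: 0% = neutral control wells and 100% = parthenolide positive control wells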
Wnt act – Wnt/beta-catenin pathway activation | Wnt/beta-catenin reporter cell assay, activator, plate reader | activation, % at 9.35 µM | 1.2% of 300,000 active | AID 743398; in the data active = activation above about 30%, passing the limit was not always enough; inconclusive = no clear call, values can overlap the other calls;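 also: 0% = neutral control wells and 100% = positive control wells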
Ecoli rRNA inh – inhibits bacterial ribosomal RNA function over humanized ribosomes; GFP signal change (wild-type ribosome), % (test concentration not listed); 1.6% of 350,000 active; AID 720706; E. coli WT GFP vs humanized-ribosome RFP mutants, fluorescence, 24 h; hits give low values; DMSO median 0, no signal -100;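 active = significant combined selectivity score with lowered wild-type GFP, culture density cut under 30%, mutant RFP and density less affected; inactive = any of these conditions unmet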
AF4-AF9 inh – MLL-AF4/AF9 protein interaction inhibition; P42568; AlphaScreen, biotin-AF4 peptide binding to FLAG-AF9; inhibition, % at 10 µM; 0.47% of 350,000 active; AID 651704;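 active = every replicate reaching a set inhibition limit, whatever the replicate mean, cut at about 25% in these data; inconclusive = mean inhibition reaches that limit but some replicates miss it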;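 also: 0% = plate neutral control median and 100% = total signal loss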
Target sequence (P42568 whole entry, looked up): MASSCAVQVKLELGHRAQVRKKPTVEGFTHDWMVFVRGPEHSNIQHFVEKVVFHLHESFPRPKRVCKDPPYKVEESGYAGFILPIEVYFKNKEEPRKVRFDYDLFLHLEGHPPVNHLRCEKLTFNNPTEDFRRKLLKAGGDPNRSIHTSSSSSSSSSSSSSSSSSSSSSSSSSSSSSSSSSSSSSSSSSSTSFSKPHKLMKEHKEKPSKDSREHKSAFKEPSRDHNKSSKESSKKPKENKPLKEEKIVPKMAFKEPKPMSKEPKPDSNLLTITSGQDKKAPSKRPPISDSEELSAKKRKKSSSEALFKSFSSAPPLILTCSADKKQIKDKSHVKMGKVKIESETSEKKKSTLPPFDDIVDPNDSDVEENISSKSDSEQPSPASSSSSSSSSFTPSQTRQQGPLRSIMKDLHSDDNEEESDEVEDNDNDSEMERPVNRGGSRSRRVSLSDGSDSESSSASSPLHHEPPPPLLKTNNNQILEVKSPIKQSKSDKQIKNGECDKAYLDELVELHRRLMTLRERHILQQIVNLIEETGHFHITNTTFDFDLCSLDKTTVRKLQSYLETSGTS
Numbers without * were called inactive; ? = inconclusive; · = no result shown. Sampled rows, rich in hits. Any-hit rate of the full collection: about 3.7%.

SMILES	esBAF inh	MITF TRPM1 HTS	Wnt act	Ecoli rRNA inh	AF4-AF9 inh
O=C(NCCc1cnn(-c2ccccc2)c1)c1cc(COc2c(F)cccc2F)on1	·	46	38*	-6	-6
CC1(C)CC(=O)C(C=NCCN2CCN(C3CC(=O)N(c4cccc(Br)c4)C3=O)CC2)=C(O)C1 (stereo not drawn)	-7	5	-2	6	1
COc1ccccc1NS(=O)(=O)c1cc(NC(=O)CCC(=O)c2cccs2)ccc1Cl	·	0	0	-16	5
O=C(C1=C(O)C(=O)N(c2nc3ccc(Cl)cc3s2)C1c1ccco1)c1ccco1 (stereo not drawn)	?	-14	33*	·	3
COc1ccc(CN2C[C@@H](C)[C@H](OC)CN(C)C(=O)c3ccc(NC(=O)c4nc5ccccc5s4)cc3OC[C@H]2C)cc1	64*	·	·	-4	6
COc1ccc(OCCNC(=O)c2ccccc2Cl)cc1	-1	-7	0	2	-11
COc1ccc2c3c(n(C)c2c1)[C@@H](CO)N(C(=O)Nc1ccc(F)cc1)CC31CCN(Cc2ccccn2)CC1	·	·	·	2	29*
Clc1ccc(OCCSc2ncccn2)c2ccccc12	20	41	14	·	·
O=C1CSC(=S)N1N=Cc1ccc(OCc2ccccc2)cc1	50*	·	5	-7	-1
COCC(=O)Nc1ccccc1C(=O)Nc1ccc(OC)cc1	26	48	36*	·	·
CCOC(=O)c1cnc2ccc(C)cc2c1Sc1ccc(F)cc1	32	26	-5	·	·
O=C(Nc1nnc(CCc2ccccc2)s1)c1cccs1	46*	26	·	·	·
CC(C)Nc1oc(-c2cccc3ccccc23)nc1C#N	38	86*	·	·	·
Cc1ccc(-n2nc3c(=O)n(CC(=O)NC(C)CCc4ccccc4)nc(C)c3c2C)cc1 (stereo not drawn)	-5	-35	·	·	·
Cc1ccc(CNC(=S)N(C)C)cc1	·	·	4	2	-5
CCCCC(=O)Nc1nc2ccc3nc(C)sc3c2s1	15	52	2	0	-7
CCOc1cc(C(=S)N2CCOCC2)ccc1OS(=O)(=O)c1ccccc1	-5	0	·	·	·
CC(Sc1nc(-c2ccccc2)cc(C(F)(F)F)n1)C(=O)N1CCCC1 (stereo not drawn)	-9	·	-2	-4	49*
Cc1cc(C(=O)O)ccc1N/C=C1\CCCC(C)C1=O (stereo not drawn)	64*	-5	13	·	·
O=C(CS(=O)(=O)c1ccccc1)Nc1nc2ccccc2s1	41*	4	11	-23	-3
CCn1c(=NC(=O)c2ccco2)sc2cccc(F)c21	70*	20	28	-10	-7
C=CCOc1ccc(/C=C2\SC(=S)N(C(C(=O)O)c3ccccc3)C2=O)cc1 (stereo not drawn)	·	-1	3	-42*	-1
Cc1ccc(NC(=O)/C=C/c2ccc([N+](=O)[O-])s2)cc1	·	-80	35*	·	·
COc1cc2c(cc1OC)CN(C1CCCN(Cc3cc(Cl)ccc3O)C1)CC2 (stereo not drawn)	-5	·	2	-28*	3
Cn1cccc1C(=O)OCC(=O)N1CCc2ccccc21	25	100*	53*	3	-1
SMILES	esBAF inh	MITF TRPM1 HTS	Wnt act	Ecoli rRNA inh	AF4-AF9 inh
CCCCCc1ccc(-c2cn(Cc3ccc(C(=O)c4ccccc4)cc3)nn2)cc1	53*	-8	3	19	-2
CO[C@H]1CC[C@H]2CCOc3c(C#N)cccc3C(=O)N(C)C[C@@H](C)C(=O)N(C)C[C@H]1O2	1	·	·	4	-8
CC(C)N1CCCC(C)(C(=O)Nc2ccc3c(c2)OCO3)C1 (stereo not drawn)	7	·	0	4	-4
Cn1c(N)c(C(=O)Nc2ccc3ccccc3c2)sc1=S	39	107*	·	·	·
COc1cc2c(cc1NC(=O)CSc1ccccn1)oc1ccccc12	49*	95*	·	·	·
CCOC(=O)N1CCN(Cc2cn[nH]c2-c2ccc(-c3ccccc3)cc2)CC1	·	4	0	3	0
Cc1ccc(C(C(=O)NC2CCCC2)N(C(=O)Cc2cccs2)c2ccc3c(c2)OCCO3)cc1 (stereo not drawn)	-6	7	-1	9	-7
Fc1ccc(Nc2nc(N/N=C/c3ccco3)nc(N3CCCCC3)n2)cc1	·	8	0	-55	14
Cc1cc(C)c2nc(NC(=O)c3ccc([N+](=O)[O-])o3)sc2c1	13	-14	-1	18	-8
CS(=O)(=O)c1nc(-c2ccc(F)cc2)cc(C(F)(F)F)n1	·	-97	?	-34*	3
CC1CCCCN1C(=S)NCCc1ccccc1 (stereo not drawn)	34	·	37*	·	·
Cc1cc(OCC(=O)O/N=C(\N)Cc2cccs2)ccc1Br	-9	8	-1	-24*	1
COc1cc(OC)cc(-c2nnc(SCC(=O)N(C(C)C)C(C)C)o2)c1	-3	4	·	11	·
O=C(COC(=O)CCC(=O)c1ccc(F)cc1)NCc1ccccc1Cl	-3	9	0	-30*	-4
Cc1ccc2nc(NC(=O)CCNS(=O)(=O)c3cccs3)sc2c1	70*	46	12	·	·
Cc1ccc(C(=O)NCCCc2ccccc2)c(C)c1	·	50	7	-22	-1
NC(=O)C1CCCN(C(=O)c2ccc(S(=O)(=O)N3CCCCCC3)cc2)C1 (stereo not drawn)	-6	-3	-2	·	-1
N/C(=N\OC(=O)C12CC3CC(CC(C3)C1)C2)c1ccccc1	-1	21	·	·	·
COC(=O)CCNC(=O)c1ccc2nc(Cc3ccc(OC)cc3)oc2c1	3	4	6	-4	-5
CC(=O)N1CCC(N(CCN2CCOCC2)C(=O)Nc2ccc(Cl)c(Cl)c2)CC1	-9	-7	-1	-40*	-5
CN(C)CC(=O)N[C@H]1CC[C@@H](CC(=O)NCc2ccccc2F)O[C@H]1CO	-1	·	·	3	-4
CCOC(=O)c1cn(-c2ccccc2)nc1-c1ccncc1	-9	·	·	-2	·
CCCC(=O)Nc1ccc(C(=O)NNC(=S)NC(=O)c2ccc(Br)o2)cc1	-7	-25	0	-27*	-1
Cc1ccc(-c2ccc(/C=N/NC(N)=S)o2)cc1	·	·	58*	-9	9
O=C(Nc1cccc(S(=O)(=O)N2CCCCC2)c1)c1ccc(Cl)nc1	-23	-20	-4	-24*	0
CCCc1nc(-c2ccc(-c3ccc(F)cc3)cc2)no1	58*	·	·	·	·
O=C(c1cc(Br)ccc1Cl)N1CCCC1	·	3	0	15	-3

High-throughput results from PubChem BioAssay.
